Measured values taken from PubChem BioAssay (NCATS).
Records with an inconclusive call do not appear. A call without a number means that no potency is given here. Active and inactive are the calls of the source. Calls come from the whole dose curve; as a rule, active = well fitted inhibition curve with a large enough effect; inconclusive = small, poorly fitted or top-dose-only effect; inactive = no such curve, though single readings can be large or run the other way.

assay: Primary qHTS for inhibitors of nuclear receptor binding SET domain protein 2 (NSD2) in an RCH-ACV wild type WT cells (2C) (AID 1645877); settings: RCH-ACV (leukaemia line) NSD2 WT (2C) viability, CellTiter-Glo, 72 h; series mostly up to 44.9 µM; note: nearly all actives have a fitted effect of over 70% in size

SMILES	outcome	Potency	activity change, negative = cell killing
NC[C@@H]1O[C@@H](O[C@@H]2[C@@H](O[C@@H]3O[C@H](CO)[C@@H](O)[C@H]3O)[C@H](O)[C@@H](N)C[C@H]2N)[C@@H](N)[C@H](O)[C@H]1O	inactive [at 9.23 µM]		
COc1cc(/C=C/C(=O)O[C@@H]2C[C@@](O)(C(=O)O)C[C@@H](O)[C@@H]2O)ccc1O		inactive	
COc1cc(/C=C/C(=O)O[C@@H]2C[C@](O)(C(=O)O)C[C@@H](O)[C@H]2O)ccc1O		inactive	
CC(=O)/C=C/C1C(C)CC(O[C@@H]2O[C@H](CO)[C@@H](O)[C@H](O)[C@H]2O)CC1(C)C (stereo partly specified)		inactive	
CC(CC(C)O[C@@H]1O[C@H](CO)[C@@H](O)[C@H](O)[C@H]1O)OC(=O)/C=C/c1ccc(O)cc1 (stereo partly specified)		inactive	
O=S(=O)(O)c1ccc(Nc2ncnc3c2ncn3[C@@H]2O[C@H](CO)[C@@H](O)[C@H]2O)cc1		inactive	
COC(=O)C[C@@H]1C(C(=O)O)=CO[C@@H](O[C@@H]2O[C@H](CO)[C@@H](O)[C@H](O)[C@H]2O)/C1=C\COC(=O)/C=C/c1ccc(O)c(OC)c1		inactive	
CC(C)c1ccc2c(c1)C(=O)CC1C(C)(C(=O)O)CCCC21C (stereo unspecified)		inactive	
O=C(O)Cc1cn([C@@H]2O[C@H](CO)[C@@H](O)[C@H](O)[C@H]2O[C@@H]2O[C@H](CO)[C@@H](O)[C@H](O)[C@H]2O)c2ccccc12		inactive	
O=C(O)C[C@H]1CCC(=O)[C@@H]1C/C=C\CCO		inactive	
CC1OC(OC2C(OC(=O)[C@]34CCC(C)(C)C[C@H]3C3=CCC5[C@@]6(C)CC[C@H](OC7OC(C(=O)O)C(O)C(O)C7O)C(C)(C)C6CC[C@@]5(C)[C@]3(C)CC4O)OC(CO)C2O)C(O)C(O)C1OC1OCC(O)C(O)C1O (stereo partly specified)			-12.2% [at 9.23 µM] (inactive)
